Most compounds without a hit are left out; they make up all but 2.2% or so of the library.
KLF5 inhibitor: inhibitors of KLF5 expression | DLD-1 KLF5 promoter-luciferase reporter, luminescence | inhibition, % at 5 µM | hit rate 0.23% among 290,000;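 active = inhibition above a per-plate limit of that plate's mean compound inhibition plus 3 SD, cut at about 60% in these data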;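 note: 0% = DMSO wells and 100% = LY294002 at 200 µM; higher means less KLF5 promoter-driven luciferase light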
aSyn UTR inh: 5' untranslated region of α-synuclein, MLPCN primary screen; AID 1813; inhibition, % (tested at 7.5 µM); hit rate 0.82% among 300,000; alpha-synuclein 5'UTR reporter, inhibitor activity; in the data active = inhibition above about 60%;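 note: H4 neuroglioblastoma cells stably carrying SNCA 5'UTR luciferase fusion; 0% = DMSO wells and 100% = positive control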
IEC-6 tox: counter-screen for KLF5 inhibitors: cytotoxicity in IEC-6 cells | IEC-6 cytotoxicity, luminescence viability | inhibition, % at 5 µM | hit rate 0.78% among 290,000 | AID 1825; in the data active = inhibition above about 22%;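 note: 0% = plate median of test compound wells and 100% = cytotoxic reference compound wells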
BaF3 parental: reduces parental Ba/F3 cell viability, JAK2V617F counter-screen; CellTiter-Glo ATP luminescence; inhibition, % at 5.6 µM; hit rate 1.1% among 220,000;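 active = inhibition above a per-campaign cutoff, the mean inhibition of all tested compounds plus 3 SD, cut at about 27% in these data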;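 note: 0% = DMSO wells and 100% = JAK Inhibitor I control wells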
APP transl inh: APP translation inhibition. hit rate 0.82% among 190,000. AID 1285. inhibition, % at 2 µM. SH-SY5Y APP 5'UTR-luciferase reporter, luminescence;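 active = inhibition above a set limit, derived from the sample mean plus 3 SD, cut at about 45% in these data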
Ba/F3 V617F tox: reduce viability of Ba/F3 cells dependent on JAK2V617F; inhibition, % at 5.6 µM; hit rate 1.1% among 220,000; AID 1446; Ba/F3 EpoR-JAK2V617F viability, ATP luminescence;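 active = inhibition above the campaign mean plus 3 SD over all tested compounds, cut at about 24% in these data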;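 note: cytokine-independent growth of Ba/F3 cells driven by EpoR plus mutant JAK2; 0% = DMSO-treated cells and 100% = JAK inhibitor I control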
Starred values were filed as active, the others as inactive; i = inactive; nt = no result given.

SMILES	KLF5 inhibitor	aSyn UTR inh	IEC-6 tox	BaF3 parental	APP transl inh	Ba/F3 V617F tox
CC1=CN2C(=N)/C(=C/c3ccc([N+](=O)[O-])o3)C(=O)N=C2S1	-16.4	-55.6	-21.4	7.0	48.0*	1.6
COc1ccccc1N1C(=O)c2cccc3c(C(=O)O)ccc(c23)C1=O	-13.7	-2.8	-2.2	2.8	4.6	-1.6
CCOc1ccccc1CNC(=O)C1CCN(c2nnc(C)c3c(C)n(-c4ccc(C)cc4)nc23)CC1	-2.5	78.0*	5.5	nt	nt	nt
Cc1c(NC(=O)CC(=O)Nc2c(C)n(C)n(-c3ccccc3)c2=O)c(=O)n(-c2ccccc2)n1C	14.7	23.5	1.9	3.9	2.6	-1.8
Cc1ccccc1OCC(=O)OCn1nnc2ccccc2c1=O	-15.9	-6.9	-2.0	-1.6	nt	-3.3
O=C(c1ccco1)N1CCN(Cc2ccccc2C(F)(F)F)CC1	6.8	nt	14.4	3.7	-9.1	0.3
CC(C)Cc1nc(Nc2ccccc2C#N)c2nnn(Cc3ccccc3)c2n1	0.4	49.1	-0.3	nt	nt	nt
CCOc1ccc(Nc2nc3cc(S(=O)(=O)N(CC)CC)ccc3o2)cc1	-3.7	78.3*	8.5	0.5	11.9	2.5
COc1ccc(C(=O)NC2CCN(S(=O)(=O)c3ccc(C)cc3)CC2)cc1	-21.0	14.4	2.7	nt	nt	nt
COC(=O)Cc1ccc(NC(=O)c2ccc(C(C)(C)C)cc2)cc1	40.4	124.4*	5.2	-0.9	84.0*	-3.3
COC1CCCCC1NS(=O)(=O)c1ccc(Cl)cc1 (configuration not stated)	-6.8	2.6	6.3	5.0	nt	0.8
CC(C)CC(/C(O)=C(\C#N)c1nc2ccccc2[nH]1)N1C(=O)c2ccccc2C1=O (configuration not stated)	13.0	64.9*	2.3	8.0	20.1	5.6
CCOC(=O)c1c(S(=O)(=O)NCC(=O)N2CCN(c3ccccc3OC)CC2)c(C)n(C)c1C	-27.4	8.0	-5.2	nt	nt	nt
COc1ccc2nc(-c3ccccc3)[nH]c2c1	-115.7	-70.7	4.0	8.2	-177.9	4.2
CC(C)(C)c1ccc(Cn2cnc(-c3ccc([N+](=O)[O-])cc3)c2)cc1	-9.2	-118.5	-2.0	38.6*	-60.5	-3.0
O=C1CCC/C1=C\Nc1ccc(Cl)c([N+](=O)[O-])c1	-1.8	-14.8	0.3	58.4*	nt	1.0
COc1ccc(SCCc2ccncc2)cc1	-41.8	15.6	-9.5	0.6	4.1	-3.8
CCCc1cc(-c2nc(N)ncc2-c2ccc3c(c2)OCCCO3)c(O)cc1OC	-13.0	61.7*	9.6	0.7	-8.1	-2.0
Fc1ccccc1/C=N/Nc1nc(-c2ccccn2)nc2ccccc12	15.9	81.4*	3.4	2.6	nt	0.2
Cn1c(=O)oc2cc(S(=O)(=O)NCCC(=O)NCc3ccc(F)cc3)ccc21	7.5	-15.8	6.7	nt	nt	nt
Cc1cccc(NS(=O)(=O)c2ccc(NC(=O)CN(c3cc([N+](=O)[O-])ccc3C)S(C)(=O)=O)cc2)c1	-0.3	101.0*	96.9*	11.7	10.7	11.1
COc1ccccc1OCC(=O)NN=C(Cc1ccccc1)Cc1ccccc1	-32.1	1.0	5.6	4.8	9.3	0.2
COc1ccc(CCN2CCC(Nc3nc4ccccc4n3Cc3ccc(F)cc3)CC2)cc1	-28.6	102.5*	4.2	40.7*	2.8	74.9*
O=C(N/N=C/c1c(O)ccc2ccccc12)c1[nH]ncc1Br	23.0	106.0*	10.2	35.5*	71.9*	30.9*
Cc1onc(-c2ccccc2Cl)c1C(=O)N1CCN(c2cccc(Cl)c2)CC1	nt	67.3*	nt	nt	-8.2	nt
SMILES	KLF5 inhibitor	aSyn UTR inh	IEC-6 tox	BaF3 parental	APP transl inh	Ba/F3 V617F tox
Cc1ccc(C(=O)c2cc([N+](=O)[O-])ccc2N2CC(C)OC(C)C2)cc1 (configuration not stated)	-6.0	-38.9	-1.9	5.8	24.2	-1.4
Cc1cc(=O)[nH]c(SCC(=O)Nc2ccccc2C)n1	-2.0	-23.3	-5.9	5.1	-8.8	-0.2
CCC(=O)c1ccc(OCC(O)Cn2c(C)nc3ccccc32)cc1 (configuration not stated)	-34.1	nt	6.2	44.2*	-7.8	41.7*
CCOc1ccc(CC(=O)Nc2ccc(NC(=O)c3ccco3)cc2)cc1OCC	-13.6	65.9*	1.0	-0.5	8.7	-1.1
O=C(CSCc1ccc(Cl)cc1)NN=C1CCCCCC1	-23.7	-18.6	3.7	2.0	7.7	3.1
Cc1ccc(-c2c[n+](Cc3ccc(Cl)cc3)c3n2CCC3)cc1	15.3	-13.2	3.0	73.3*	nt	87.1*
O=C(c1ccc(Br)cc1)c1cc([N+](=O)[O-])ccc1N1CCOCC1	10.6	27.3	11.6	83.0*	88.0*	80.5*
Clc1ccc2noc(-c3ccccc3)c2c1	2.9	13.8	-2.0	-0.6	46.9*	-4.1
Nc1ccc(Sc2ccccc2CC(=O)O)cc1	16.5	-13.2	4.2	6.3	6.3	3.6
Cc1ccc(NC(=O)CN2CCCCCC2)cc1Br	1.3	-15.3	0.5	0.1	-13.2	-1.8
N#CC(c1ccc(Cl)cc1)c1ccc2c(C(F)(F)F)cc(C(F)(F)F)nc2n1 (configuration not stated)	-9.5	111.6*	10.8	3.6	-4.5	3.0
Nc1c(-c2ccccc2Cl)cnn1-c1cccc([N+](=O)[O-])c1	-16.2	-20.3	2.4	46.4*	-31.9	1.5
CCN(CC)CCNC(=O)c1cc2c(=O)n(CC)c3ccccc3c2s1	-49.3	-124.6	17.5	nt	nt	nt
CC(=O)NC(Cc1cccc(F)c1)C(=O)NC1CCN(C(=O)Nc2ccc(C)cc2)CC1 (configuration not stated)	-10.6	18.6	4.0	nt	nt	nt
COc1ccccc1NC(=O)c1ccccc1C(=O)Nc1ccccc1OC	13.3	-9.2	3.6	nt	nt	nt
C=CCNc1nc2c(c(=O)n(C)c(=O)n2C)n1Cc1ccc(F)cc1	-40.2	5.9	-1.4	39.9*	1.2	40.0*
Cc1ccc(C[n+]2cc(-c3ccc(Cl)cc3)n3c2CCC3)cc1	23.5	nt	4.3	71.9*	nt	76.3*
O=C(NCc1ccco1)c1sc(=S)n2c1[nH]c(=O)c1ccccc12	-19.3	-21.4	1.4	90.5*	-17.9	0.9
CCN(CC)CCCNC(=O)C1c2ccccc2C(=O)N1Cc1ccc(C)cc1 (configuration not stated)	-36.6	-1.5	-0.9	6.9	-65.8	-0.9
COc1cc(C2C(C#N)=C(N)Oc3cc(N(C)C)ccc32)cc2c1OCO2 (configuration not stated)	-33.4	59.1	0.7	12.1	97.3*	3.8
CCC(C)Nc1nc(-c2ccccn2)nc2ccccc12 (configuration not stated)	-7.0	68.6*	6.7	nt	nt	nt
O=C(NC(=S)Nc1cccc2cccnc12)c1ccccc1	-13.9	-43.0	-1.5	101.6*	-7.8	-4.9
CCCCN(C)C(=O)C1CCN(Cc2cccnc2)CC1	-48.4	-10.7	5.7	nt	nt	nt
Cc1ccc(NC(=O)CCC(=O)c2cccs2)nc1	nt	-24.7	nt	nt	nt	nt
CCOc1ccc(/C=N/NC(=O)c2[nH]ncc2Br)c(O)c1	-16.1	18.7	28.8*	6.9	-24.0	20.8

Screens as filed in PubChem.
